Consider 88 compounds from PubChem BioAssay AID2177 (The Scripps Research Institute Molecular Screening Center, 2009).

Out of some 320,000 compounds screened, about 1,200 (0.38%) were called active. The sample as a whole holds a higher share of actives than the screen did. A number with no mark means an inactive call.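 The calls were made as follows: active = inhibition above the screen-wide mean plus 3 SD, limit set per campaign (cut at about 26% in these data); inactive = the rest.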

The target of the assay is Acyl-protein thioesterase 2 (Homo sapiens) (UniProt O95372). Kind of assay: LYPLA2 inhibitors, primary screen, counter-screen for PME1 inhibitor project, biochemical, fluorescence polarization, FP-Rh probe ABPP (AID 2177).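 Also: 0% = LYPLA2 with DMSO and 100% = wells lacking LYPLA2 enzyme.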 To be noted: recombinant LYPLA2, FP-Rh probe fluorescence polarization; at 5.9 µM; active compounds read high.
Acyl-protein thioesterase 2 (Homo sapiens), sequence (O95372 whole entry, looked up): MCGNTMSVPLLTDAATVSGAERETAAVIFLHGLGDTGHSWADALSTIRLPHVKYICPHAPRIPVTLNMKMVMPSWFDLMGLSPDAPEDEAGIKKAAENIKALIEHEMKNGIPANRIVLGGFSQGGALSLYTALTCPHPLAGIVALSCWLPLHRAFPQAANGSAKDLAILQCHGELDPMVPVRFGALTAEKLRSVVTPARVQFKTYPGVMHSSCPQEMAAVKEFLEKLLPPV
In the case of `COc1cccc(OC)c1C(=O)NC(=S)Nc1ccc(N2CCOCC2)c(Cl)c1`, the inhibition was -0.51%. On to `O=C(Nc1ccccc1N1CCOCC1)c1ccncc1`, for which the inhibition was -4.72%. With `O=C1OCC2=C1C(c1ccccc1)CC(=O)N2c1cccc(F)c1` (stereo not drawn), the inhibition was 0.97%.

`Cc1ccccc1NC(=O)CSC1=NCCN1`: the inhibition is 0.07%. The figure for `O=C1C=C(c2cccc(Cl)c2)C[C@@H](c2ccc(F)cc2)C1` is 0.27%; for `CC(OC(=O)CCC(=O)c1ccccc1)C(=O)Nc1ccc(F)cc1` (stereo not drawn) it is -5.12%; for `CCOc1ccc(C(=O)NC(=S)Nc2ccc(N3CCOCC3)c(Cl)c2)cc1[N+](=O)[O-]` it is 26.8% (active). In the case of `COc1ccc2c(c1)C=CC1(O2)N(CCO)c2ccccc2C1(C)C` (stereo not drawn), the inhibition is -20.1%. With `COc1ccc(N2CC(C(=O)NCCN3C(=O)S/C(=C\c4cccnc4)C3=O)CC2=O)c(OC)c1` (stereo not drawn), the inhibition is 57.6% (active).

As to `Cn1nc(C(F)(F)F)c(C(=O)Nc2cccc(C(F)(F)F)c2)c1SCc1ccc(Cl)cc1`, the inhibition is -39.3%. Turning to `COc1cccc(-c2nc(CS(=O)CC(=O)NCc3ccc(F)cc3)c(C)o2)c1` (stereo not drawn), the inhibition was 10.6%. As to `COc1ccc(C2=NOC3(CC(=O)N(c4ccc(Cl)cc4)C3=O)C2)c(OC)c1` (stereo not drawn), the inhibition was 7.09%. Take `COc1cccc(N(C(=O)c2ccn[nH]2)C2(C(=O)Nc3c(C)cccc3C)CCCCC2)c1`: the inhibition is -1.38%. For the compound `COc1cccc(C(=O)Nc2nnc(S(=O)(=O)N3CCOCC3)s2)c1`, the inhibition was -0.08%. Regarding `Cc1c(CC(=O)NCC(=O)NCC(=O)O)c(=O)oc2cc3oc4c(c3cc12)CCCC4`, the inhibition was 4.77%. As for `Nc1[nH][nH]c(=O)c1N=Nc1ccc2c(c1)OCO2`, the inhibition was 28.4% (active).

For the compound `O=C(CSc1nnc(-c2ccc([N+](=O)[O-])cc2)o1)Nc1ccccn1`, the inhibition was 0.49%. Regarding `CN(CCC(=O)Nc1cc(S(=O)(=O)N(C)C)ccc1Cl)CC(=O)Nc1ccc(F)cc1`, the inhibition is -4.23%. Regarding `N#Cc1ccc(C2=CC(=O)C[C@H](c3ccc(Cl)cc3)C2)cc1`, the inhibition is 43.3% (active). As for `O=C(NC(Cc1ccccc1)C(=O)O)/C(=C\c1ccccc1)NC(=O)c1ccco1` (stereo not drawn), the inhibition was 1.3%. The figure for `CC(=O)N1c2ccc(S(=O)(=O)N3CCC(C(=O)N4CCN(c5ccccc5)CC4)CC3)cc2CC1C` (stereo not drawn) is 58% (active); for `O=C(Cc1ccc(Br)cc1)NCCN1CCOCC1` it is 4.15%. For the compound `CC(C)CNC(=O)C(=O)NCC(c1ccc2c(c1)OCO2)N1CCOCC1` (stereo not drawn), the inhibition was 6.19%. `O=C(c1cc(-c2ccc(Cl)cc2)on1)N1CCN(c2ccccc2)CC1`: the inhibition was 31.3% (active).

For `COc1ccc(N2CCN(C(=O)c3ccc4c(Cl)c5c(nc4c3)CCCC5)CC2)cc1`, the inhibition was 7.7%. Regarding `N#CCc1ccc(OC(=O)c2cccnc2)cc1`, the inhibition is -0.53%.

On to `COc1ccccc1N1CCC(N2CCN(CC(C)(C)C)C(CCO)C2)CC1` (stereo not drawn), for which the inhibition was -1.78%. In the case of `Cc1ccccc1N1CCN(CCCOc2ccc3c(C)cc(=O)oc3c2)CC1`, the inhibition was 15.9%. Regarding `COc1ccc(CCNc2nc(-c3cccc(NC(C)=O)c3)cs2)cc1OC`, the inhibition was 31.9% (active). The figure for `Cc1ccsc1/C=C1\SC(N2CCOCC2)=NC1=O` is 1.19%; for `O=P(O)(CP(=O)(c1ccccc1)c1ccccc1)c1ccccc1O` it is -2.71%; for `O=C(COc1ccc(Cl)cc1)N1CCN(c2cccc(C(F)(F)F)c2)CC1` it is 69.5% (active). On to `Cc1ccc(S(=O)(=O)N(CC(=O)NCc2ccco2)c2ccccc2C)cc1`, for which the inhibition is -4.36%. In the case of `O=C(COc1ccc(S(=O)(=O)Nc2cccc(C(F)(F)F)c2)cc1)N1CCOCC1`, the inhibition was 2.78%.

Regarding `O=C(COc1ccc(Cl)cc1)N1CCN(S(=O)(=O)c2ccc(Cl)cc2)CC1`, the inhibition is -0.85%. Take `O=C(CCCN1C(=O)C2C3C=CC(C3)C2C1=O)N1CCN(c2ccccc2)CC1` (stereo not drawn): the inhibition is -3.87%. Turning to `Cc1ccccc1OCC(O)CN1CCN(c2ccccn2)CC1` (stereo not drawn), the inhibition is -3.92%. On to `CCCCCC1CCC(c2nnc(SCC(C)=O)o2)CC1` (stereo not drawn), for which the inhibition was 34.9% (active).

With `Cc1ccc(C(=O)Cn2cc([N+](=O)[O-])nc2C)cc1`, the inhibition is 14.3%.

Take `COc1ccccc1N1CC(C(=O)NCCN2C(=O)S/C(=C\c3cccnc3)C2=O)CC1=O` (stereo not drawn): the inhibition is 1.85%. On to `O=C(Nc1cccc2ccccc12)N1CCN(Cc2ccc3c(c2)OCO3)CC1`, for which the inhibition was 1.22%. For `CC(=O)Nc1cccc(-c2csc(Nc3cccc(C)n3)n2)c1`, the inhibition was 2.92%. As to `CCN1C(=O)[C@H]2[C@@H](c3ccc(-c4ccc(OC)cc4)cc3)N[C@@](Cc3ccccc3)(C(=O)OC)[C@H]2C1=O`, the inhibition is 6.99%. With `CCCn1c(NC(=O)C23CC4CC(CC(O)(C4)C2)C3)nc2ccccc21`, the inhibition is -2.06%. Turning to `Cc1ccccc1N1CCN(CCCN2C(=O)C3CCCCN3C2=O)CC1` (stereo not drawn), the inhibition was -1.82%. As for `O=C1C2C3C=CC(C3)C2C(=O)N1c1ccc(-c2nc3ccccc3c(=O)o2)cc1` (stereo not drawn), the inhibition was 1.58%.

`Oc1ccc(N=Cc2sc3ccccc3c2Cl)cc1`: the inhibition was 7.6%. With `O=[N+]([O-])c1ccc(Oc2ccc(F)cc2Br)c2ccncc12`, the inhibition is 41.4% (active). Regarding `CN(C)CCCn1c(SCc2ccc(Cl)cc2)nnc1-c1ccncc1`, the inhibition was 2.66%. Turning to `Cc1nn(Cc2ccccc2)c(C)c1CNC(=O)c1ccc(F)c(S(=O)(=O)N2CCOCC2)c1`, the inhibition was 29.7% (active). As to `COc1cc(C(=O)NCc2ccc3c(c2)cc(C)n3C)cc(OC)c1OC`, the inhibition is 6.1%. On to `CCc1ccc(NC(=O)c2ccc(Cn3cc([N+](=O)[O-])cn3)cc2)cc1`, for which the inhibition is 32% (active). On to `COc1ccc(/C=C/C(=O)Nc2c(C)nn(C)c2C)cc1COc1ccc(Br)cc1`, for which the inhibition is -4.58%. As for `CC1=C(C(=O)OCC2CCCCC2)C(c2ccc(F)cc2)NC(=O)N1` (stereo not drawn), the inhibition is 0.63%.

On to `Cc1ccccc1Cn1c2ccccc2c2cnn(CC(=O)NCc3ccco3)c(=O)c21`, for which the inhibition is -21%. In the case of `Cn1nc(C(F)(F)F)c2cc(NC(=O)OCC(C)(C)C)sc21`, the inhibition was -2.17%. With `COc1ccc(N2CCN(C(=O)c3ccc(N4CCCCS4(=O)=O)cc3)CC2)cc1`, the inhibition was 63% (active).

Consider `COc1ccc(N2CCN(C(=O)c3cccs3)CC2)cc1`, for which the inhibition was 8.83%.

`Nc1nnc(SCC(=O)NC2CCCc3ccccc32)s1` (stereo not drawn): the inhibition was -1.96%.

As for `CCc1ccc(C2C(C#N)=C(N)Oc3n[nH]c(CC(=O)OC)c32)cc1` (stereo not drawn), the inhibition is 5.23%. As for `CCc1nnc(NC(=O)CSc2nnnn2-c2cccc(C(C)=O)c2)s1`, the inhibition is 0.16%. As for `Cc1nn(CC(=O)Nc2ccc3c(c2)OCO3)c(C)c1[N+](=O)[O-]`, the inhibition is 3.02%. The figure for `CCC(=O)c1ccc(OCC(O)CN2CC(C)OC(C)C2)cc1` (stereo not drawn) is 2.23%; for `COC(=O)c1c(NC(=O)COc2ccc(Cl)cc2Cl)sc2c1CC(C)(C)NC2(C)C` it is 1.16%. In the case of `COc1ccc([C@H]2CC(=O)C=C(c3ccc(C)cc3)C2)cc1`, the inhibition is 15.7%. The figure for `CCN(CC)c1ccc(C(=O)Nn2c(C)nc3ccccc3c2=O)cc1` is 4.7%. In the case of `CC1CC(NC(=O)/C(C#N)=C/c2ccc[nH]2)CC(C)(C)C1` (stereo not drawn), the inhibition is 0.74%.

For the compound `Cc1ccc(N2CCN(c3ccc(C)cc3)C2c2ccccn2)cc1`, the inhibition was 3.84%. The figure for `CCN(CC)CCNC(=O)c1sc2ncn(CC(=O)Nc3ccc(C)c(Cl)c3)c(=O)c2c1C` is 32.4% (active); for `Cc1ccc(N2CCN(/N=C/c3cccs3)CC2)cc1` it is 6.07%.

Regarding `CN(CC(=O)NCCc1ccccc1)S(=O)(=O)c1cnc[nH]1`, the inhibition is -2.19%. `CCOCCCN(C)C1CCN(C(=O)c2oc3ccccc3c2NC(=O)COc2cccc(C)c2)CC1`: the inhibition is -6.18%. As for `Cc1ccc(C(c2sc3nc(C)nn3c2O)N2CCN(c3ccccc3)CC2)cc1` (stereo not drawn), the inhibition is 1.64%. `O=C(CNc1ccc(F)cc1F)NC(=O)NCc1ccco1`: the inhibition was -3.47%. Regarding `Cc1ccc(Cl)cc1NC(=O)C1CCCN(c2cnccn2)C1` (stereo not drawn), the inhibition was -0.03%. Take `COC(=O)c1ccccc1NC(=O)CN(Cc1ccccc1)S(C)(=O)=O`: the inhibition was -8.82%. The figure for `COC(=O)c1ccc(S(=O)(=O)N(CCO)Cc2ccccc2)n1C` is 7.11%. Regarding `CCC(NC(=O)C1CCCC1)c1ccc(C)cc1` (stereo not drawn), the inhibition is 0.26%.

With `CCC(C)CCN1CCN=C1N(C)C` (stereo not drawn), the inhibition was 8.55%. Consider `CN1CCN(c2ccc(S(=O)(=O)N3CCOCC3)cc2NC(=O)CCc2ccccc2)CC1`, for which the inhibition was 6.09%.

Turning to `Cc1cc(C)c(C#N)c(SCc2ccccc2C(=O)O)n1`, the inhibition was 1.89%.

With `COc1ccc(NC(=O)CC2SC(N3CCCCC3)=NC2=O)cc1OC` (stereo not drawn), the inhibition was -2.51%. For the compound `CCN(C(=O)C1CCCN(c2nc(-c3ccc(OC)cc3)no2)C1)c1ccc(OC)cc1` (stereo not drawn), the inhibition is 1.52%.

For `CC(=O)N1c2ccc(S(=O)(=O)N3CCC(C(=O)NC4CCCC(C)C4C)CC3)cc2CC1C` (stereo not drawn), the inhibition was -4.4%. For `O=C(CCCN1C(=O)c2cccc3cccc(c23)C1=O)N1CCN(Cc2ccc3c(c2)OCO3)CC1`, the inhibition is 64.2% (active). Take `O=C(Cc1ccccn1)c1ccc(O)cc1O`: the inhibition was -2.59%. For the compound `COCCc1nn2c(=O)cc(COC(=O)c3cc(OC)c(OC)c(OC)c3)nc2s1`, the inhibition is 7.86%. The figure for `Cc1cc(OCCCN2CCN(Cc3ccccc3)CC2)ccc1[N+](=O)[O-]` is 34.3% (active).
